Screens deposited in PubChem by Broad Institute.
The list is not random: actives were taken first. Their share in the collection is about 2.4%.
Dyrk1A ADPGlo – Dyrk1A (rat) kinase inhibition | Q63470 | ADP-Glo luminescence, NFATc1 peptide | inhibition, % at 12.5 µM | 0.43% of 310,000 active | AID 504441
Wnt act – activates Wnt/beta-catenin signaling in a reporter cell assay; 1.2% of 300,000 active; AID 743398; activator, plate reader; activation, % at 9.35 µM; in the data active means activation above about 30%, passing the limit was not always enough
NSD2 HMT inh – blocks human histone methyltransferase NSD2. O96028. NSD2 peptide methylation, AlphaScreen, 120 min. inhibition, % at 12.5 µM. 0.54% of 310,000 active. AID 743445
MITF TRPM1 HTS – increases MITF-driven TRPM1 promoter luciferase signal; 0.75% of 300,000 active; activation, % at 12.5 µM; SK-MEL-5 TRPM1-promoter luciferase, 24 h; % of positive control, neutral wells = 0;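 active means mean activation of at least 80% with every replicate also reaching 80%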
GSIS activator – GLuc luminescence reporter in INS-1E cells, primary screen for activators of glucose-dependent secretion of insulin | INS-1E GLuc reporter insulin secretion, 2-3 h | activation, % at 16.6 µM | 0.61% of 370,000 active;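 active means lowest replicate activation of at least 40%, so every replicate reaches that level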
miR122 inh – inhibitors of miR-122 in Huh7 cells; 0.3% of 340,000 active; activation (reporter increase), % at 12.5 µM; Huh7 miR-122 Renilla luciferase sensor, 48 h; neutral wells = 0, positive control = 100;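 active means mean replicate activation score at least 90 and every replicate individually at or above 90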;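 further: higher luciferase means less miR-122 activity so hits act as miR-122 inhibitors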
Hits are given with their value; n = inactive; u = inconclusive; x = not tested or not shown; [ ] = remark or other dose. Unless noted, no stated cut-off is given here; in the data, active means inhibition above about 50%; inactive means the rest.

SMILES	Dyrk1A ADPGlo	Wnt act	NSD2 HMT inh	MITF TRPM1 HTS	GSIS activator	miR122 inh
COc1ccc(OC)c(C2C3=C(COC3=O)Nc3cc4c(cc32)OCO4)c1 (stereo not drawn)	n	x	n	n	x	140
Nc1ccc(-n2ccnc2)cc1	n	x	n	n	x	n
C[C@@H]1CN([C@H](C)CO)S(=O)(=O)c2ccc(-c3cccc(C(=O)N(C)C)c3)cc2O[C@H]1CN(C)C(=O)Cc1ccccn1	x	x	x	x	n	x
Cc1ccc(/C=C2\SC(N)=NC2=O)s1	n	n	n	n	n	n
CNC[C@@H]1OCCCC[C@H](C)Oc2ccc(NC(=O)c3ccccc3)cc2C(=O)N([C@H](C)CO)C[C@@H]1C	x	x	x	x	n	n
O=C(Nc1nccs1)C(Br)C(Br)c1ccccc1 (stereo not drawn)	n	37.1	n	n	n	n
CCOC(=O)c1c(-c2ccc(C)o2)csc1NC(=O)COC(=O)c1ccc(NC(N)=O)cc1	n	x	n	n	49.6	n
Cc1ccc(C)c(NC(=O)C2CCCN2S(=O)(=O)c2ccc3c(c2)n(C)c(=O)c(=O)n3C)c1 (stereo not drawn)	n	n	x	n	x	n
CSc1nc(N2CCOCC2)c2ccccc2n1	n	n	n	n	92.5	n
O=C(c1ccccc1F)N1CC[C@@H]2[C@@H](CO)Nc3ccc(-c4cccc(F)c4)cc3[C@@H]21	x	x	x	x	n	103.9[16.7 µM]
CCN(CCO)Cc1csc2cc(C)ccc12	n	n	n	n	47	x
Cc1ccc2c(Cl)c(C(=O)Nc3cc(C)on3)sc2c1	n	42	n	n	x	n
CC(=O)N(C)C[C@H]1Oc2cc(-c3ccc(C)cc3)ccc2S(=O)(=O)N([C@H](C)CO)C[C@H]1C	x	x	x	x	n	n
CO[C@H]1CN(C)C(=O)c2ccc(NS(=O)(=O)c3cccc(F)c3)cc2OC[C@@H](C)N(C(=O)Cc2cccnc2)C[C@H]1C	x	x	x	x	n	x
COc1ccc(C/C(C)=N\NC(=O)c2c[nH]c3ccccc23)cc1OC	n	39	n	n	n	n
CC(=O)c1sc(NC(=O)C2COc3ccccc3O2)nc1C (stereo not drawn)	n	36	x	x	x	x
Cc1nc2ccccn2c1C(=O)NCc1ccc2c(c1)OCO2	x	x	n	n	x	n
O=C(Nc1ccc(Cl)cc1)Nc1ccccc1Sc1ncc([N+](=O)[O-])s1	x	33	n	n	n	n
O=C(N/N=C/c1c(Cl)cccc1Cl)c1cccc(F)c1	n	n	n	n	n	n
C[C@H](CO)N1C[C@H](C)[C@@H](CN(C)CC2CC2)OCCCC[C@H](C)Oc2ccc(NS(=O)(=O)c3ccc(F)cc3)cc2C1=O	x	x	x	x	n	n
O=C(Nc1cccnc1)c1cc(-c2cc(Cl)ccc2O)n[nH]1	n	38	n	u	n	x
CO[C@@H]1CN(C)C(=O)c2cc(NC(=O)Nc3cccc(Cl)c3)ccc2OC[C@@H](C)NC[C@@H]1C	x	x	x	x	n	x
Cc1ccc(C)c(NC(=O)c2cc(-c3cc(C)c(C)cc3O)n[nH]2)c1	n	n	n	100	n	n
CN1c2ccc(-c3cccc(F)c3)cc2[C@@H]2[C@@H](CCN2S(=O)(=O)c2cccc(F)c2)[C@H]1CO	x	x	x	x	n	n
O=[N+]([O-])c1ccc(NC(=S)N2CCOCC2)cc1	n	n	n	n	n	n
SMILES	Dyrk1A ADPGlo	Wnt act	NSD2 HMT inh	MITF TRPM1 HTS	GSIS activator	miR122 inh
CSc1ccccc1OCc1cc(C(=O)NCc2cccc(C)n2)no1	n	n	n	96.0	n	n
COc1cc2c(cc1OC)-c1cc(Nc3ccccc3C)nc(=O)n1CC2	n	n	n	n	52.8	n
CC(C)CC#Cc1ccc2c(c1)O[C@H](CN(C)S(C)(=O)=O)[C@@H](C)CN([C@@H](C)CO)S2(=O)=O	x	x	x	x	n	n
O=C(NN=C1CCCC1)c1cc(-c2ccccc2)n[nH]1	n	x	n	n	48.1	x
C[C@H]1CN([C@@H](C)CO)C(=O)Cc2cc(NS(=O)(=O)c3ccccc3)ccc2O[C@@H]1CN(C)CC1CC1	x	x	x	x	n	n
CCCC(=O)OCCNc1cc(SCc2ccco2)c2nonc2c1[N+](=O)[O-]	n	n	n	n	n	x
C[C@@H]1CN([C@@H](C)CO)C(=O)c2cc(NC(=O)CCCN(C)C)ccc2O[C@@H](C)CCCCO[C@@H]1CN(C)C	x	x	x	x	n	n
Cc1snc(SCC(=O)c2ccc(Cl)cc2)c1C#N	n	x	n	125.8	x	n
O=C(C1CC(=O)N(C2CCCC2)C1)N1CCN(c2ccccc2)CC1 (stereo not drawn)	n	n	n	n	n	x
c1ccc(-n2ncc3c(NCCN4CCOCC4)ncnc32)cc1	n	47.2	n	n	x	n
O=C(O)CCCC(=O)N1CCN(c2nc(-c3ccccc3)c3ccccc3n2)CC1	n	n	x	n	61	n
NC(=O)c1ncn([C@@H]2O[C@H](C(=O)N[C@H](Cc3c[nH]c4ccccc34)C(=O)O)[C@@H](O)[C@H]2O)n1	x	n	x	x	x	x
CC(C)c1ccc2oc(=O)cc(CN3CCCCC3)c2c1	n	n	n	n	44	n
Cc1ccc(O)c(-c2cc(C(=O)Nc3cccnc3)[nH]n2)c1	n	60	n	215	n	n
O=C(Nc1cc(C(F)(F)F)ccc1N1CCOCC1)C1CCCO1 (stereo not drawn)	n	n	n	n	n	n
COc1ccc(-c2[nH]c3ccccc3c2SCCNC(=O)c2cc3ccccc3oc2=O)cc1	n	n	x	x	x	n
CCOc1ccc(CCNC(=O)COC(=O)c2cccnc2SC)cc1OCC	n	n	n	n	55.4	x
COc1cc(C2C(C#N)=C(N)OC3=C2C(=O)CCC3)c([N+](=O)[O-])cc1OC (stereo not drawn)	n	x	75.3	x	x	n
CSc1cccc(NC(=O)c2cnn3ccccc23)c1	n	40	x	104	x	x
COc1ccc(-c2nc(C#N)c(NCCc3ccccc3)o2)cc1OC	n	x	n	n	x	n
COCCCn1c(=O)c2sccc2n(Cc2cccc(F)c2)c1=O	n	n	n	x	n	x
C=CCN=C1S/C(=C\c2ccc(N(C)C)cc2)C(=O)N1CC=C	x	37.2	n	99.4	x	x
COc1ncccc1-c1nnn(-c2ccc(Cl)nc2)n1	n	n	x	n	n	x
O=S(=O)(Nc1ccc(-c2ccc3nncn3n2)cc1)c1ccc(Cl)s1	n	n	n	n	n	x
CCn1c(C)nc2cc(S(=O)(=O)C(F)F)ccc21	n	x	n	n	n	x
SMILES	Dyrk1A ADPGlo	Wnt act	NSD2 HMT inh	MITF TRPM1 HTS	GSIS activator	miR122 inh
C[C@H]1CN(C)C(=O)c2ccccc2O[C@H]1CN(C)S(C)(=O)=O	x	x	x	x	n	x
Cc1noc(C)c1S(=O)(=O)Nc1ccc2c(c1)C(=O)N([C@H](C)CO)C[C@H](C)[C@H](CN(C)S(=O)(=O)c1ccc(F)cc1)OCCCC[C@@H](C)O2	x	x	x	x	n	n
O=C1NC(NS(=O)(=O)c2ccc(Cl)cc2)(C(F)(F)F)C(=O)N1c1ccccc1 (stereo not drawn)	n	n	n	n	n	n
CS(=O)(=O)N1Cc2cc(C(=O)NCC3CCCCC3)nc(-c3cccc(-c4cccnc4)c3)c2[C@@H]1CCO	x	x	x	x	n	x
Nc1nonc1C(=O)N/N=C\c1cc2c(cc1Cl)OCO2	n	n	n	n	n	x
Cc1cccc(OCCCC(=O)Nc2ccc(S(N)(=O)=O)cc2)c1	n	36	n	n	n	n
N#C/C(=N\Nc1ccc(Cl)c(Cl)c1)C(=O)C1CC1	n	38.7	n	x	n	n
